Among all 1,200 compounds or so, about 30 (2%) were called active. Where a call stands in place of a potency, no number is given. Another 23% or so got no clear call; they are omitted. Calls come from the whole dose curve; as a rule, active = well fitted inhibition curve with a large enough effect; inconclusive = small, poorly fitted or top-dose-only effect; inactive = flat fitted curve, though single readings scatter. Only a selection was taken, and actives are over-represented in it overall.
target: Single-stranded DNA cytosine deaminase (Homo sapiens) (UniProt Q9GZX7); experiment: Confirmatory qHTS assay for inhibitors of Activation Induced Cytidine Deaminase (AID): AID signals; conditions: recombinant AID, FRET deamination/UDG coupled fluorescence, 4 h; series mostly up to 115 µM
Sequence (Q9GZX7 whole entry, looked up): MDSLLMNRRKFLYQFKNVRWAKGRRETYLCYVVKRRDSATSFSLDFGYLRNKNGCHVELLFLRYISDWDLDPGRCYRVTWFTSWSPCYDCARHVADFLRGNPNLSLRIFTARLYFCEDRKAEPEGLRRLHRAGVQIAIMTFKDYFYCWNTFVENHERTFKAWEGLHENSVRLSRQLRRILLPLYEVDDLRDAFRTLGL
Excerpt: Assay Provider (PI) Patricia Gearhart Ph.D. National Institute on Aging National Institute of Health (NIH), Bethesda, MD Assay Provider (PI) Rahul Kohli Ph.D. Perelman School of Medicine University of Pennsylvania, Philadelphia, PA Activation-Induced Deaminase (AID) is a cytosine deaminase which converts cytosine into uracil within stretches of ssDNA. The presence of uracil in DNA initiates a cascade of mutagenic DNA repair to introduce point mutations and DNA double strand breaks. Specific targeting of AID to the immunoglobulin heavy chain loci (Igh) promotes mutagenesis in the antibody variable region for somatic hypermutation (SHM) or switch regions leading to class switch recombination (CSR). However, AID also plays a role in accumulating unnecessary mutations across the genome. Mis-targeting of AID results in the initiation of tumor development and leads to greater drug resistance among cancer cells when continually expressed. To identify an AID inhibitor, a small molecule library will be screened in collaboration with NCATS core facility at NIH. To confirm biological function, inhibitors will be examined in an in vitro murine B-cell activation assay and subsequent secondary validation screens. Top molecules will be further screened to identify inhibitory efficacy against a wild type primary splenocytes assay. Using these approaches, we hope to identify a small molecule with great efficacy and low toxicity for use as a molecular probe to further characterize AID's intricacies, or even as a therapeutic. A FRET based analysis of cytosine deamination, was developed to identify potential inhibitors of AID catalytic activity. This screen has two signal output, Read 1 evaluates the AID inhibition response. The second readout (Read 2) evaluates UDG response and is uses as a counterscreen to exclude false positive inhibitors. Inhibition in AID and inactivity in the UDG signal is the desired outcome for this assay.
PROTOCOL TABLE SEQUENCE No. (e.g., 1, 2, 3, etc.); […] (e.g., Cells, Incubation, Reagent, etc.); VALUE; DESCRIPTION 1a; Reagent; 3 uL; [4/3x] 1 uM AID/2.67 U/mL UDG 1b; Reagent; 3 uL; 2 U/mL UDG 1c; Reagent; 3 uL; 1 uM AID 2a; Compound; 46 nL; Follow-up plates (0.64 uM - 10 mM) 2b; Control; 46 nL; ATA (16.4 nM - 10 mM) 3; Time; 10 min; incubation at room temperature 4; Reagents; 1 uL; [4x] 250 nM DJC20 / 250 nM DJC23 [Substrate] 5; Time; 4 hr; incubation at room temperature 6; Reagent; 4 uL; [2x] 250 mM NaOH 7; Time; 15 sec; centrifuge at 1000 rpm 8; Time; 30 min; incubation at room temperature 9a; Detection; fluorescence (Read 1: AID); EnVision (PerkinElmer) plate reader, 540 excitation and 590 emission filters 9b; Detection; fluorescence (Read 2: UDG); EnVision (PerkinElmer) plate reader, 560 excitation and 665 emission filters NOTES (numbers refer to sequence above) 1a; Reagents were dispensed in a medium-binding black solid-bottom Greiner plates (789176F) using a BioRptr liquid dispenser. Dispense 3 uL of [4/3x] 1 uM AID (provided by Kohli lab) and [4/3x] 2 U/mL UDG (NEB M0280L) into columns 1, 2, 5 to 48. 1b; Dispense 3 uL of [4/3x] 2 U/mL UDG into column 3. 1c; Dispense 3 uL of [4/3x] 1 uM AID into column 4. 2a; Compound ([…] [uM]: 0.64; 3.2; 16; 80; 400; 2,000; 10,000; 20,000) double pin-transferred (Dip Factor = 2) using the Kalypsys (Wako USA) pintool equipped with a 1536 pinhead for a final concentration range of 7.32 nM - 114 uM. 2b; 10 mM Aurintricarboxylic Acid (Sigma A1895) (ATA, 8-point, n = 2, 1:2.5 dilution in column 2) double pin-transferred (Dip Factor = 2) using the Kalypsys (Wako USA) pintool equipped with a 1536 pinhead for a [final] range of 186 nM - 114 uM. 3; Room temperature incubation. 4; Dispense 1 uL of substrate mixture from the Kohli lab [4x] […] DJC20 and [4x] 250 nM DJC23 into columns 1 to 48 . 5; Room temperature incubation. 6; Dispense 4 uL of […] [2x] 250 mM NaOH into columns 1 to 48. 7; Centrifugation step to remove bubbles. […]
Potency is the fitted concentration of half-maximal effect.

**Q.** How did the Potency turn out when `Cc1ccc2nc(Cl)c3cc(C(=O)N4CCCCC4C)sc3c2c1` (stereo not given) was run?
**A.** inactive

**Q.** Which Potency does the source give for `COC(=O)c1ccc(OCC2c3cc(OC)c(OC)cc3CCN2C(=O)c2cccc(C)c2)cc1` (stereo not given) here?
**A.** inactive

**Q.** Which Potency does the source give for `Cc1ccc(C2=NN(CC(=O)NCCCN(CC(C)C)CC(C)C)C(=O)CC2)cc1` here?
**A.** inactive

**Q.** With `Cc1ccc(C(=O)Nc2ccccc2C(=O)O)cc1S(=O)(=O)N1CCCCCC1` as the molecule, how does the Potency read?
**A.** inactive

**Q.** Which Potency does the source give for `Cc1cccc(CCNc2ncnc3onc(-c4ccc(Cl)cc4)c23)c1` here?
**A.** inactive

**Q.** For `CC(=O)[C@]1(O)Cc2c(O)c3c(c(O)c2[C@@H](O[C@H]2C[C@H](N)[C@H](O)[C@H](C)O2)C1)C(=O)c1ccccc1C3=O`, which Potency is on record?
**A.** 5.62 µM (active)

**Q.** `Cc1cccc(N2CCN(C(=O)C3CCCN(C(=O)c4cc5sccc5n4C)C3)CC2)c1C` (stereo not given) was tested. Which Potency did it give?
**A.** inactive

**Q.** How did the Potency turn out when `CC(=O)Nc1ccc(S(=O)(=O)Nc2nc3n(n2)C(c2ccccc2)C=C(c2ccc(Cl)cc2)N3)cc1` (stereo not given) was run?
**A.** 39.8 µM (active)

**Q.** Which Potency does the source give for `Cc1ccc2nc(Cl)c3cc(C(=O)N4CCCC(C)C4)sc3c2c1` (stereo not given) here?
**A.** inactive

**Q.** Which Potency does the source give for `N#C/C(=C\c1ccc(-c2ccc(Cl)c(C(=O)O)c2)o1)c1nc2ccccc2[nH]1` here?
**A.** inactive

**Q.** Which Potency does the source give for `CCOc1ccc(-c2noc(CSc3nnc(Cc4ccccc4)n3-c3ccc(F)cc3)n2)cc1` here?
**A.** inactive

**Q.** Which Potency does the source give for `Cc1c(C)n(C)c2ccc(C(=O)N3CCN(c4ccccc4)CC3)cc12` here?
**A.** inactive

**Q.** With `Nc1ccc2oc(Cc3ccc(Cl)cc3)nc2c1` as the molecule, how does the Potency read?
**A.** inactive

**Q.** How did the Potency turn out when `Cc1ccc(Cl)cc1N1CCN(C(=O)c2ccc(C)c(-n3c(C)nc4cccnc43)c2)CC1` was run?
**A.** inactive

**Q.** Which Potency does the source give for `CCOC(=O)CSc1nnc2n(-c3ccccc3)c(=O)c3c4c(sc3n12)CC(C(C)(C)C)CC4` (stereo not given) here?
**A.** inactive

**Q.** `CCc1ccccc1NC(=O)CN(c1ccccc1OC)S(=O)(=O)c1ccc(C)cc1` was tested. Which Potency did it give?
**A.** inactive

**Q.** With `CC1CCN(S(=O)(=O)c2ccc3c(c2)c(=O)c(C(=O)NC(C)c2ccccc2)cn3C)CC1` (stereo not given) as the molecule, how does the Potency read?
**A.** inactive

**Q.** `CCOC(=O)C1=C(CN(CC)Cc2ccccc2)NC(=O)NC1c1ccc(Cl)cc1` (stereo not given) was tested. Which Potency did it give?
**A.** inactive

**Q.** Which Potency does the source give for `Cc1cccc(-n2ccnc2SCC(=O)Nc2cccc3ccccc23)c1` here?
**A.** inactive

**Q.** For `COc1ccc(C2C=C(c3ccccc3)Nc3nc(NS(=O)(=O)c4ccccc4)nn32)cc1` (stereo not given), which Potency is on record?
**A.** inactive

**Q.** With `Cc1cccc(Cn2c(=O)n3nc(-c4ccccc4)nc3c3ccccc32)c1` as the molecule, how does the Potency read?
**A.** inactive

**Q.** With `CC(=O)c1ccc(NC(=O)C2CCN(c3nnc(C)c4c(C)n(-c5ccccc5)nc34)CC2)cc1` as the molecule, how does the Potency read?
**A.** inactive

**Q.** For `CCCCC1CCC(CCCC(C)CCC(=O)O)CC1` (stereo not given), which Potency is on record?
**A.** 35.5 µM (active)

**Q.** With `Cc1ccccc1OCc1nnc(SCc2cc(=O)c3ccc(C)c(C)c3[nH]2)n1C` as the molecule, how does the Potency read?
**A.** inactive

**Q.** How did the Potency turn out when `O=C(CSc1nc2ccccc2nc1Cc1ccccc1)Nc1ccccc1C(F)(F)F` was run?
**A.** inactive

**Q.** For `COc1ccc(OC)c(NC(=O)N2CC(C)Oc3ccc(C)cc32)c1` (stereo not given), which Potency is on record?
**A.** inactive

**Q.** With `CC(C)(C)c1ccc(C(=O)N2CCCC(c3nc4c(nnn4Cc4cccc(F)c4)c(=O)[nH]3)C2)cc1` (stereo not given) as the molecule, how does the Potency read?
**A.** inactive

**Q.** For `CCc1ccc(NS(=O)(=O)c2ccc3oc(=O)c4ncn(CC)c4c3c2)cc1`, which Potency is on record?
**A.** inactive

**Q.** For `O=C(NCCc1nc2ccccc2n1Cc1ccc(Cl)cc1Cl)c1ccco1`, which Potency is on record?
**A.** inactive

**Q.** Which Potency does the source give for `Cc1cc2c(C(C)C)c(O)c(O)c(C=O)c2c(O)c1-c1c(C)cc2c(C(C)C)c(O)c(O)c(C=O)c2c1O` here?
**A.** 31.6 µM (active)

**Q.** How did the Potency turn out when `CCc1ccc2c(c1)c(=O)c(S(=O)(=O)c1ccc(Cl)cc1)cn2CC` was run?
**A.** inactive

**Q.** `Cc1ccccc1NC(=O)c1ccc(N(Cc2ccccc2)S(C)(=O)=O)cc1` was tested. Which Potency did it give?
**A.** inactive

**Q.** For `CCN(C(=O)Cn1c(SCC(=O)Nc2ccc(OC)cc2)nc2ccccc21)c1cccc(C)c1`, which Potency is on record?
**A.** inactive

**Q.** Which Potency does the source give for `Cc1ccc(Cc2c(C)nc3nc(SCC(=O)NC(C)c4ccccc4)nn3c2C)cc1` (stereo not given) here?
**A.** inactive

**Q.** With `Cc1ccc(S(=O)(=O)Nc2nc3n(n2)C(c2ccccc2Cl)C=C(c2ccccc2)N3)cc1` (stereo not given) as the molecule, how does the Potency read?
**A.** inactive

**Q.** Which Potency does the source give for `CCc1ccc(CN(Cc2ccco2)C(=O)c2ccc(C)cc2)cc1` here?
**A.** inactive

**Q.** Which Potency does the source give for `Cc1ccc(C)c(N2CCN(C(=O)c3ccc4c(c3)N(Cc3ccc(F)cc3)C(=O)c3ccccc3S4=O)CC2)c1` (stereo not given) here?
**A.** inactive

**Q.** With `COC(=O)c1ccc(Cl)cc1NC(=O)Nc1nnc(N(C)Cc2ccccc2)s1` as the molecule, how does the Potency read?
**A.** inactive

**Q.** For `CCc1nn(CCCC(=O)N2CCN(c3cc(Cl)ccc3C)CC2)c(=O)c2cc3occc3n12`, which Potency is on record?
**A.** inactive

**Q.** `Cc1cc2c(cc3c(SCc4cccc(Cl)c4)nnc(C)n32)o1` was tested. Which Potency did it give?
**A.** inactive

**Q.** Which Potency does the source give for `COc1ccc(C(=O)NCC(c2cccnc2)N2CCc3ccccc32)cc1` (stereo not given) here?
**A.** inactive

**Q.** How did the Potency turn out when `CC1CCCCN1C(=O)CSc1nc2ccccc2nc1Cc1ccccc1` (stereo not given) was run?
**A.** inactive

**Q.** For `CCCCCCCCc1ccc(-c2ccc(C(=O)O)cc2)cc1`, which Potency is on record?
**A.** 35.5 µM (active)

**Q.** With `CC1=C(C(=O)NCc2cccc(Cl)c2)C2(CCCCCC2)OC1=O` as the molecule, how does the Potency read?
**A.** inactive

**Q.** For `CCN(CC)c1cc(C)c2cc(NC(=O)c3cccc(OC)c3)ccc2n1`, which Potency is on record?
**A.** inactive
